# Data as given in ChEMBL document CHEMBL1157539, “Thousands of chemical starting points for antimalarial lead identification” (Nature, 2010).
# System: Plasmodium falciparum
# Assay: GSK_TCMDC: Inhibition of Plasmodium falciparum 3D7 in whole red blood cells, using parasite LDH activity as an index of growth. Test compounds present at 2uM
# Format: functional
row,Structure (SMILES),Inhibition
1,CN1CCC(NCc2ccc(-c3cccc(S(=O)(=O)NCc4ccccc4)c3)cc2)CC1.O=C(O)C(F)(F)F,100%
2,Cl.FC(F)(F)c1ccc2c(NCCc3ccccc3)ccnc2c1,87%
3,Fc1cc(Cl)ccc1Nc1ccnc2cc(-c3ccc(CN4CCCCC4)o3)ccc12,100%
4,Cc1cc(N/N=C/c2ccccc2[N+](=O)[O-])c2ccc(F)cc2n1,100%
5,CC(C)(C)CCOC(=O)N1CCc2c(cc(O)c(O)c2Cl)C(c2ccc(O)cc2)C1 (stereo not drawn),97%
6,NC(=O)c1cccc(C(=O)Nc2cccc(-c3csc(-c4nc5ccccc5[nH]4)c3)c2)c1,100%
7,Cc1n[nH]c2cc(Nc3nccc(Nc4ccc(Oc5ccccc5)cc4)n3)ccc12.Cl,100%
8,CCCC(=O)Nc1ccc(OCCCN(Cc2ccccc2C(F)(F)F)c2ccc(C#N)c(C(F)(F)F)c2)cc1,89%
9,CCNc1cc(C(=O)N[C@@H](Cc2ccc(F)c(F)c2)[C@H](O)CNCc2cccc(OC)c2)cc(N2CCCCS2(=O)=O)c1.Cl,99%
10,Cc1cccc2nc(-c3ccc(-c4ccc(CNCc5ccccc5)cc4)cc3)[nH]c12.O=C(O)C(F)(F)F,99%
11,CNCc1cccc(-c2ccc3ccnc(N)c3c2)c1,100%
12,O=C(Nc1ccc(-c2cccc(-c3nc4cc(C(F)(F)F)ccc4[nH]3)c2)cc1)Nc1ccc(Cl)c(Cl)c1,98%
13,CCOc1ccc(-c2nonc2NC(=O)c2ccccc2Cl)cc1OCC,100%
14,CS(=O)(=O)O.CSc1ccc2ccccc2c1CCNCCCCNCCc1c(SC)ccc2ccccc12,100%
15,Cl.O=c1cc(NCCCNCc2sc(Br)nc2Br)[nH]c2ccccc12,92%
16,C=CC[C@H](NC(=O)c1ccc(NS(=O)(=O)c2ccc3nc(N)[nH]c(=O)c3c2)cc1)C(=O)OCCCC,97%
17,COc1cccc(NC(=O)[C@H](C(C)C)n2c(=O)[nH]c3ccccc3c2=O)c1,100%
18,Cl.O=C(NC1CCC(N2CCN(c3cccc4[nH]ccc34)CC2)CC1)c1cc2cccnc2[nH]1 (stereo not drawn),99%
19,CCc1c(C)c(C#N)c2nc3ccccc3n2c1NCc1ccco1,99%
20,O=[N+]([O-])c1cc(C(c2ccc(O)c([N+](=O)[O-])c2)C(Cl)(Cl)Cl)ccc1O,93%

row,Structure (SMILES),Inhibition
1,Cc1ccc(-c2cc(C(=O)Nc3ccc(S(=O)(=O)N4CCCCC4C)cc3)n[nH]2)c(O)c1 (stereo not drawn),100%
2,CCc1cn(C)c2c(N3CCCC3=O)cc(C(=O)N[C@@H](Cc3ccccc3)[C@H](O)CNC(C)(C)c3cccc(OC)c3)cc12,95%
3,O=C(CSc1nc(-c2ccccc2Cl)ns1)Nc1cccc(F)c1,93%
4,CN(C)c1ccc2nc(N)nc(N)c2c1Cl.Cl,98%
5,CN1CCC(N(Cc2ccc(-c3cnc(NCc4ccccc4)nc3)cc2)S(=O)(=O)c2ccccc2)CC1.O=C(O)C(F)(F)F,100%
6,CC1CCCN(Cc2cc(Cl)cc(Cl)c2O)C1 (stereo not drawn),89%
7,Cc1ccn2c(N(Cc3ccccc3)C(=O)c3ccc(Cl)c(Cl)c3)c(-c3ccccc3)nc2c1,95%
8,CC(C)Cn1cc(C2CCN(CCN3CCC(CNC(=O)c4ccc(NC(=O)c5cc(Cl)cc(Cl)c5)cc4)CC3)CC2)c2ccccc21,91%
9,CCN(CC)Cc1cccc(-c2cc3c(-c4ccc(C(=O)O)c(C(C)C)c4)ccnc3[nH]2)c1OC.O=C(O)C(F)(F)F,99%
10,Cc1ccc(N)cc1-c1nc(NC2CC(C)(C)NC(C)(C)C2)nc2c1ccc(=O)n2-c1c(F)cccc1F,98%
11,CN1CCN(CCCN(Cc2csc(-c3ccc(CNCc4ccccc4)cc3)n2)S(=O)(=O)c2ccccc2Cl)CC1.O=C(O)C(F)(F)F,93%
12,C#CCOc1ccccc1CN1CCC(N2CCc3cc(NC(=O)c4cc(C)on4)ccc32)C1 (stereo not drawn),95%
13,CN1CCN(CCCN(Cc2csc(-c3ccc(CNCc4ccccc4)cc3)n2)C(=O)Nc2cccc(Cl)c2)CC1.O=C(O)C(F)(F)F,100%
14,CCOc1ccc2nc(NC(=O)c3csnn3)sc2c1,100%
15,Br.CC(C)(C)c1ccccc1OCCCON1C(=N)N=C(N)NC1(C)C,95%
16,OC(CNc1ccnc(Nc2ccc(Cl)cc2)n1)c1ccc(C(F)(F)F)cc1 (stereo not drawn),100%
17,CNC(=O)c1c(NC(=O)c2cccs2)sc2c1CCCC2,94%
18,Cc1cc(=O)c(-c2ccc(Oc3ccc(C(F)(F)F)cc3)cc2)c(C)n1O,94%
19,O=C(Nc1ccc(OC2CCN(Cc3ccc(F)cc3)CC2)c(Cl)c1)c1cccs1.O=C(O)C(F)(F)F,95%

# System: Plasmodium falciparum
# Assay: GSK_TCMDC: Inhibition of Plasmodium falciparum Dd2 in whole red blood cells, using parasite LDH activity as an index of growth. Test compounds present at 2uM
# Format: functional
row,Structure (SMILES),Inhibition
1,CN1CCC(NCc2ccc(-c3cccc(S(=O)(=O)NCc4ccccc4)c3)cc2)CC1.O=C(O)C(F)(F)F,94%
2,Cl.FC(F)(F)c1ccc2c(NCCc3ccccc3)ccnc2c1,9%
3,Fc1cc(Cl)ccc1Nc1ccnc2cc(-c3ccc(CN4CCCCC4)o3)ccc12,99%
4,Cc1cc(N/N=C/c2ccccc2[N+](=O)[O-])c2ccc(F)cc2n1,100%
5,CC(C)(C)CCOC(=O)N1CCc2c(cc(O)c(O)c2Cl)C(c2ccc(O)cc2)C1 (stereo not drawn),95%
6,NC(=O)c1cccc(C(=O)Nc2cccc(-c3csc(-c4nc5ccccc5[nH]4)c3)c2)c1,92%
7,Cc1n[nH]c2cc(Nc3nccc(Nc4ccc(Oc5ccccc5)cc4)n3)ccc12.Cl,98%
8,CCCC(=O)Nc1ccc(OCCCN(Cc2ccccc2C(F)(F)F)c2ccc(C#N)c(C(F)(F)F)c2)cc1,79%
9,CCNc1cc(C(=O)N[C@@H](Cc2ccc(F)c(F)c2)[C@H](O)CNCc2cccc(OC)c2)cc(N2CCCCS2(=O)=O)c1.Cl,85%
10,Cc1cccc2nc(-c3ccc(-c4ccc(CNCc5ccccc5)cc4)cc3)[nH]c12.O=C(O)C(F)(F)F,90%
11,CNCc1cccc(-c2ccc3ccnc(N)c3c2)c1,98%
12,O=C(Nc1ccc(-c2cccc(-c3nc4cc(C(F)(F)F)ccc4[nH]3)c2)cc1)Nc1ccc(Cl)c(Cl)c1,23%
13,CCOc1ccc(-c2nonc2NC(=O)c2ccccc2Cl)cc1OCC,100%
14,CS(=O)(=O)O.CSc1ccc2ccccc2c1CCNCCCCNCCc1c(SC)ccc2ccccc12,60%
15,Cl.O=c1cc(NCCCNCc2sc(Br)nc2Br)[nH]c2ccccc12,44%
16,C=CC[C@H](NC(=O)c1ccc(NS(=O)(=O)c2ccc3nc(N)[nH]c(=O)c3c2)cc1)C(=O)OCCCC,2%
17,COc1cccc(NC(=O)[C@H](C(C)C)n2c(=O)[nH]c3ccccc3c2=O)c1,100%
18,Cl.O=C(NC1CCC(N2CCN(c3cccc4[nH]ccc34)CC2)CC1)c1cc2cccnc2[nH]1 (stereo not drawn),85%
19,CCc1c(C)c(C#N)c2nc3ccccc3n2c1NCc1ccco1,90%
20,O=[N+]([O-])c1cc(C(c2ccc(O)c([N+](=O)[O-])c2)C(Cl)(Cl)Cl)ccc1O,98%

row,Structure (SMILES),Inhibition
1,Cc1ccc(-c2cc(C(=O)Nc3ccc(S(=O)(=O)N4CCCCC4C)cc3)n[nH]2)c(O)c1 (stereo not drawn),99%
2,CCc1cn(C)c2c(N3CCCC3=O)cc(C(=O)N[C@@H](Cc3ccccc3)[C@H](O)CNC(C)(C)c3cccc(OC)c3)cc12,99%
3,O=C(CSc1nc(-c2ccccc2Cl)ns1)Nc1cccc(F)c1,81%
4,CN(C)c1ccc2nc(N)nc(N)c2c1Cl.Cl,0%
5,CN1CCC(N(Cc2ccc(-c3cnc(NCc4ccccc4)nc3)cc2)S(=O)(=O)c2ccccc2)CC1.O=C(O)C(F)(F)F,10%
6,CC1CCCN(Cc2cc(Cl)cc(Cl)c2O)C1 (stereo not drawn),77%
7,Cc1ccn2c(N(Cc3ccccc3)C(=O)c3ccc(Cl)c(Cl)c3)c(-c3ccccc3)nc2c1,0%
8,CC(C)Cn1cc(C2CCN(CCN3CCC(CNC(=O)c4ccc(NC(=O)c5cc(Cl)cc(Cl)c5)cc4)CC3)CC2)c2ccccc21,96%
9,CCN(CC)Cc1cccc(-c2cc3c(-c4ccc(C(=O)O)c(C(C)C)c4)ccnc3[nH]2)c1OC.O=C(O)C(F)(F)F,99%
10,Cc1ccc(N)cc1-c1nc(NC2CC(C)(C)NC(C)(C)C2)nc2c1ccc(=O)n2-c1c(F)cccc1F,1%
11,CN1CCN(CCCN(Cc2csc(-c3ccc(CNCc4ccccc4)cc3)n2)S(=O)(=O)c2ccccc2Cl)CC1.O=C(O)C(F)(F)F,81%
12,C#CCOc1ccccc1CN1CCC(N2CCc3cc(NC(=O)c4cc(C)on4)ccc32)C1 (stereo not drawn),94%
13,CN1CCN(CCCN(Cc2csc(-c3ccc(CNCc4ccccc4)cc3)n2)C(=O)Nc2cccc(Cl)c2)CC1.O=C(O)C(F)(F)F,67%
14,CCOc1ccc2nc(NC(=O)c3csnn3)sc2c1,98%
15,Br.CC(C)(C)c1ccccc1OCCCON1C(=N)N=C(N)NC1(C)C,98%
16,OC(CNc1ccnc(Nc2ccc(Cl)cc2)n1)c1ccc(C(F)(F)F)cc1 (stereo not drawn),94%
17,CNC(=O)c1c(NC(=O)c2cccs2)sc2c1CCCC2,2%
18,Cc1cc(=O)c(-c2ccc(Oc3ccc(C(F)(F)F)cc3)cc2)c(C)n1O,78%
19,O=C(Nc1ccc(OC2CCN(Cc3ccc(F)cc3)CC2)c(Cl)c1)c1cccs1.O=C(O)C(F)(F)F,96%
